# High-throughput results as filed in PubChem.
# hgDAF-12 ag = hgDAF-12 agonism, primary luciferase screen. HEK293 GAL4-hgDAF12 UAS-luciferase reporter, agonist luminescence; normalized to butyrate control. activation, % at 6.8 µM. hit rate 1.8% among 370,000. AID 687014;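 active = activation above a cutoff set at the mean of all screened compounds plus 3 SD, cut at about 10% in these data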
# ssDAF12 agonist = activators of S. stercoralis DAF-12 nuclear receptor. HEK293 ssDAF-12/GRIP1 lit1-tk-luc reporter, luminescence; % of 3 µM dafachronic acid response. activation, % at 6.8 µM. hit rate 1% among 370,000;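 active = activation above the mean over all tested compounds plus 3 SD, cut at about 0.9% in these data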
# hcDAF12 agonist = H. contortus DAF-12 activation, primary screen; HEK293 hcDAF-12 lit1-tk-luc reporter, luminescence; 0% DMSO, 100% Δ7-dafachronic acid; activation, % at 6.8 µM; hit rate 1.4% among 370,000;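 active = activation above the mean of all tested compounds plus 3 SD, cut at about 5.5% in these data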
# DAX1 inh-1 = inhibitors of DAX1 repression of SF-1 activated StAR promoter. HEK293T StAR-luciferase reporter, SF-1/DAX-1 repression relief. inhibition, % at 6.8 µM. hit rate 1.1% among 370,000. AID 652010;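 active = inhibition above the mean over all tested compounds plus 3 SD, cut at about 3.6% in these data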;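 also: higher inhibition means more luminescence from relief of DAX-1 repression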
# DAX1 inh-2 = inhibits human nuclear receptor DAX1. P51843. HEK293 Gal4-DAX1 luciferase reporter, luminescence. inhibition, % at 6.75 µM. hit rate 0.99% among 340,000. AID 504766;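 active = inhibition above the mean over all tested compounds plus 3 SD, cut at about 4.2% in these data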;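 also: inhibition shows as a rise in luminescence from relieved DAX1 repression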
# DAX1 inh confirm = NR0B1 (human) inhibition, confirmation; inhibition, % at 6.8 µM; hit rate 87% among 2,400; HEK293T StAR-promoter luciferase reporter, SF-1/DAX-1 repression; shares compounds with DAX1 inh-1; AID 652134;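 active = inhibition above the average of every tested compound plus 3 SD, cut at about 3.8% in these data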;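 also: active compounds raise luminescence by relieving repression of the StAR reporter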
# SF1 mutant ctr = counter-screen for DAX1 inhibitors: nonselective inhibitors with SF-1 AF2 mutant | shares compounds with DAX1 inh-1 | hit rate 78% among 2,400 | HEK293 StAR-luciferase, luminescence | inhibition, % at 6.8 µM;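 active = inhibition above the mean of all tested compounds plus 3 SD, cut at about 3% in these data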
# LXRb hcDAF ctr = LXR-beta agonism as hcDAF-12 counter-screen. activation, % at 6.8 µM. 3,400 tested, under 10 active. AID 743027. shares compounds with hcDAF12 agonist. HEK293 Gal4-LXR tk-luc reporter, luminescence, 24 h; normalized: DMSO 0%, positive control 100%;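 active = mean percent activation of the reporter above a cutoff set as the average over tested compounds plus their standard deviation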
# Target sequence (P55055 whole entry, looked up, the tested form may be a part): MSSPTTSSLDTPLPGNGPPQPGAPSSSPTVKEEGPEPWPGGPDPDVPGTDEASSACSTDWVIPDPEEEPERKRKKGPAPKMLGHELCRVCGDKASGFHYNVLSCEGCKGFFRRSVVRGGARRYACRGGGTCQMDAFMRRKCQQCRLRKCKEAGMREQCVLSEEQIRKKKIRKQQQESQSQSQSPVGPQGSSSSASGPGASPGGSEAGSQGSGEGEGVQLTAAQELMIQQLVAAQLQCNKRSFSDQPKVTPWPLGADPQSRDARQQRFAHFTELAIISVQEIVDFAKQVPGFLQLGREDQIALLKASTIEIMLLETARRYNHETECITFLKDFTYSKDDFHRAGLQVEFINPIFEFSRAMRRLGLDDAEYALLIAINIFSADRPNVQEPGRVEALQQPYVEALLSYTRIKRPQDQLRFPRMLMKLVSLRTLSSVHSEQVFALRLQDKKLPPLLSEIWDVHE
# hcDAF12 conf = hcDAF-12 agonism, confirmation assay; AID 743032; HEK293 hcDAF-12 lit1-tk-luc reporter, luminescence; % of Δ7-dafachronic acid response; shares compounds with hcDAF12 agonist; hit rate 61% among 3,400; activation, % at 6.8 µM;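 active = mean activation across triplicate tests above the threshold derived from the earlier primary screen, cut at about 5.5% in these data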
# hgDAF12 ag = confirmation of H. glycines DAF-12 agonists; shares compounds with hgDAF-12 ag; HEK293 GAL4-hgDAF12 luciferase reporter, agonist mode; percent of butyrate response; activation, % at 6.8 µM; hit rate 80% among 3,300;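 active = mean activation over triplicate wells above the hit cutoff derived from the earlier primary screen, cut at about 11% in these data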
# LXRb DAF12 ctr = LXR-beta agonism as DAF-12 counter-screen; shares compounds with hgDAF-12 ag; HEK293 Gal4-LXR luciferase reporter, 24 h; activation, % at 6.8 µM; 3,300 tested, under 10 active; AID 743051;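 active = mean activation of the triplicate above a set limit carried over from the primary screen, none filed active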
# A number is an active result; n = inactive; x = no result given. This is a sample that favours compounds with a hit; in the whole collection about 4.1% have one here.
SMILES,hgDAF-12 ag,ssDAF12 agonist,hcDAF12 agonist,DAX1 inh-1,DAX1 inh-2,DAX1 inh confirm,SF1 mutant ctr,LXRb hcDAF ctr,hcDAF12 conf,others
O=C(O)c1cc(N/N=C/C(Cl)=C/c2ccccc2)ccc1Cl,28,2.2,11,13,n,22,12,n,13,
Oc1ccccc1/C=N/n1c2ccccc2c2ccccc21,n,n,n,n,n,x,x,x,x,
O=C(Nc1nc2cc3c(cc2s1)OCCO3)C1CCCCC1,13,n,n,15,n,12,4.4,x,x,hgDAF12 ag=15;LXRb DAF12 ctr=n
O=C(C1CCN(c2ncnc3c2sc2cccc(F)c23)CC1)N1CCN(C(=O)C2CCCO2)CC1 (configuration not stated),n,n,n,n,x,x,x,x,x,
O=C(Nc1nc2c(F)cccc2s1)c1ccco1,15.6,n,5.6,4.8,n,6.8,6.7,x,x,hgDAF12 ag=16.6;LXRb DAF12 ctr=n
Cc1ccc(/C=N/Nc2ccc(Cl)c(C(=O)O)c2)s1,22,4.1,19,6.7,n,12,9.1,n,12,
N/C(Cc1ccc(Cl)cc1Cl)=N\OC(=O)Cc1cccs1,n,n,n,n,n,x,x,x,x,
COc1ccc(NC(=O)N2CCc3ccccc32)cc1,16,1.0,9.1,5.1,n,15,5.8,n,7.4,hgDAF12 ag=18;LXRb DAF12 ctr=n
Nc1nc(N)c(N=Nc2ccc(C(=O)O)cc2)c(N)n1,n,n,n,n,n,x,x,x,x,
Cc1ccnc(N/N=C/c2ccccc2)n1,13,n,17,4.6,n,11,6.3,n,n,
Cc1ccc2cc3cc(C(=O)N4CC(C)CC(C)C4)oc3nc2c1 (configuration not stated),n,n,n,n,n,x,x,x,x,
C/C(=N\NC(=O)c1ccccc1)C1C2C=CC(C2)C1(C)C (configuration not stated),n,1.9,8.3,6.0,5.3,n,n,n,n,
O=c1[nH]c(COc2ccc(Cl)cc2Br)nc2ccccc12,12,n,8.7,7.1,n,8.8,8.9,n,n,
O=C(NN=C1CCCC1)c1ccc(Cl)cc1,n,n,n,n,n,x,x,x,x,
NC(=O)c1cc(Cl)ccc1OCC(=O)Nc1ccc2c(c1)OCO2,16,n,n,12,n,12,8.7,x,x,hgDAF12 ag=15;LXRb DAF12 ctr=n
Cc1cc(C)n2c(Nc3ccc4c(c3)OCCO4)c(-c3ccc(C)o3)nc2n1,13,n,6.9,5.7,n,n,n,n,n,hgDAF12 ag=n;LXRb DAF12 ctr=n
NC(=Nc1ccccc1)NC(=O)c1nc(Cl)c(N)nc1N,17.2,n,n,5.4,n,8.2,6.4,x,x,hgDAF12 ag=14.2;LXRb DAF12 ctr=n
COc1ccc(/C(O)=C2/C(=O)C(=O)N(c3ccccn3)C2c2ccc(OC)cc2)cc1 (configuration not stated),n,n,n,n,n,x,x,x,x,
CCOc1ccc(-c2ccc(SCC)nn2)cc1,23.6,n,n,7.9,n,13.6,6.7,x,x,hgDAF12 ag=19.0;LXRb DAF12 ctr=n
CC(C)c1ccc(-n2nc3ccc(N)cc3n2)cc1,15,2.2,9.8,5.1,n,14,7.8,n,18,
COc1ccc(/C=C2\Cc3ccccc3C2=O)cc1OC,n,n,n,n,n,x,x,x,x,
Cc1cc(C)cc(C(=O)NCC(=O)OCC(=O)N2CCCC2)c1,n,n,n,n,n,x,x,x,x,
O=c1c(-c2cc3ccccc3[nH]2)nc2ccccc2n1C(CCc1ccccc1)c1nc2ccccc2[nH]1 (configuration not stated),n,n,n,n,x,x,x,x,x,
O=C(Nc1ccc(/C=C/c2nc3ccccc3o2)cc1)c1cccc(C(F)(F)F)c1,n,n,n,n,n,x,x,x,x,
CC(C)(C)c1ccc(-c2nnc3sc(COc4ccccc4)nn23)cc1,n,n,n,n,x,x,x,x,x,
SMILES,hgDAF-12 ag,ssDAF12 agonist,hcDAF12 agonist,DAX1 inh-1,DAX1 inh-2,DAX1 inh confirm,SF1 mutant ctr,LXRb hcDAF ctr,hcDAF12 conf,others
CC(C)c1ccc(-n2cnn(-c3ncccc3[N+](=O)[O-])c2=O)cc1,22,2.4,22,6.8,n,20,10,n,14,
O=C(NCc1ccccc1)OCCCN1C(=O)CCC12CCCCC2,n,n,n,n,x,x,x,x,x,
CC(OC(=O)c1ccc2c(c1)OCCO2)C(=O)c1ccccc1 (configuration not stated),14,n,7.3,12,4.9,11,6.8,n,7.8,hgDAF12 ag=16;LXRb DAF12 ctr=n
O=C(O)c1cccc(N/N=C/c2ccc(-c3ccccc3)cc2)c1,16,n,n,4.7,n,22,10,x,x,hgDAF12 ag=27;LXRb DAF12 ctr=n
CN(C)/N=C/c1cc([N+](=O)[O-])ccc1O,n,n,n,n,n,x,x,x,x,
C#CCn1c(=NC(=O)c2ccccc2[N+](=O)[O-])sc2cc(S(C)(=O)=O)ccc21,n,n,n,n,n,x,x,x,x,
Cc1nc2ccc(S(=O)(=O)NCC(=O)N(C)Cc3ccccc3Cl)cc2s1,n,n,n,n,x,x,x,x,x,
COc1cccc(C(=O)NCc2ccc3c(c2)OCO3)c1OC,n,n,n,n,n,x,x,x,x,
N#Cc1ccsc1NC(=O)CSc1nncs1,16,n,9.4,8.4,n,11,5.2,n,11,
Nn1c(-c2ccccn2)nnc1-c1ccccn1,n,n,n,n,n,x,x,x,x,
O=C(OCc1nc2ccccc2s1)c1ccco1,11,n,9.1,4.9,n,7.4,4.7,n,8.6,
O=C(C[n+]1ccc2ccccc2c1)c1ccc(NC(=O)c2ccccc2)cc1,n,n,n,n,n,x,x,x,x,
COC(=O)[C@H](CC(C)C)N1Cc2nnn(CC3CCCCC3)c2-c2ccccc2S1(=O)=O,n,n,n,n,x,x,x,x,x,
C/C(=N\Nc1cccc2cccnc12)c1ccccc1O,25,4.2,25,5.6,9.6,14,4.3,n,20,
Cc1cc(C(=O)CSc2nncs2)c(C)n1Cc1ccco1,16,n,n,4.8,n,9.8,5.3,x,x,hgDAF12 ag=13;LXRb DAF12 ctr=n
Cn1c(=N)n(CC(=O)c2cccs2)c2ccccc21,17.4,n,14.9,6.0,n,4.3,4.0,n,9.5,hgDAF12 ag=12.8;LXRb DAF12 ctr=n
C(=C\c1nc(-c2ccccc2)no1)/c1ccccc1,17.3,n,5.8,5.9,n,17.0,6.7,x,x,hgDAF12 ag=22.7;LXRb DAF12 ctr=n
